Several values for one entry are separate records, joined by “and”; a condition that tells them apart may be missing. Equal values may be shown once. Results filed as inconclusive are left out. Activity calls are given as the source filed them. The call rests on the fitted dose curve; in most records, active means well fitted inhibition curve with a large enough effect; inconclusive means small, poorly fitted or top-dose-only effect; inactive means no such curve, though single readings can be large or run the other way.
Assay: qHTS screen for inhibitors of ELG1-dependent DNA repair in human embryonic kidney (HEK293T) cells expressing luciferase-tagged ELG1: MMS Viability Assay for probe SAR
Settings: HEK293T ELG1-luc + MMS viability, CellTiter-Glo, 16 h; series mostly up to 46.1 µM; activity change, negative = lower viability: at the top concentration
From the text: Cancer cells divide rapidly compared to normal cells in the body. During cell division, cancer cells need to duplicate their genome by DNA replication. The failure of genome duplication leads to cancer cells' death. Therefore, inhibitors of DNA replication could specifically kill cancer cells. Based on this concept, many chemotherapeutic agents were developed and have been used to treat cancer patients. However, there are a limited number of agents available in the clinical setting, and some of those that do exist have low efficacy and severe side effects. Therefore, if we can find the compounds that effectively block DNA replication either by directly damaging DNA or by inhibiting other cellular mechanisms, the options for cancer treatment will be broadened. With this in mind, we developed a quantitative high-throughput ELG1-luciferase reporter gene assay. Small molecules that specifically block ELG1 function in response to DNA damage can be identified by monitoring the suppression of luciferase activity. Since ELG1 defines a pathway for repairing DNA damage, agents blocking ELG1 function can be used to sensitize cancer cells to chemotherapeutic agents whose mechanism of action involves the induction of DNA damage. Cytotoxicity of the active compounds in the ELG1 qHTS assay with MMS stimulation (AID 493125) was assessed using the CellTiter-Glo Luminescent Cell Viability Assay kit (Promega, USA). CellTiter-Glo measures the intracellular ATP present in metabolically active cells using Ultra-Glo as the luciferase to detect ATP levels. In brief, the luciferase in the buffer catalyzes the oxidation of luciferin to oxyluciferin and light which is dependent on ATP. […] DMSO and wells with media alone were used as positive and negative controls, respectively. Inactivity to this assay is the desirable outcome. NIH Molecular Libraries Probe Production Network [MLPCN] NIH Chemical Genomics Center [NCGC] MLPCN Grant: R03 MH092164 Assay Provider: Kyungjae Myung, NHGRI, NIH
ELG1-luc HEK293T cells will be seeded in 1536-well plates at a density of 2,000 cells/well. Approximately 5 hours after plating, compounds will be added to the plate by pin tool transfer and MMS will be added by FRD dispenser (final concentration of MMS = 10 µM). 16 hours following the addition of the compounds, cell viability will be measured using CellTiter Glo.
With CSc1ccccc1-c1ccc(Nc2nc(-c3ccncc3)nc3ccccc23)cc1F the “activity change, negative = lower viability” value was -35.6% (inactive). In the case of O=c1cc(-c2nc(Nc3ccc(F)c(F)c3)c3ccccc3n2)cc[nH]1, the “activity change, negative = lower viability” value is reported as 9.88% (inactive). With Fc1ccc(Nc2nc(-c3ccnc(C(F)(F)F)c3)nc3ccccc23)cc1F the Potency was 20.9 µM (active). With Fc1ccc(-c2ccc(Nc3nc(-c4ccncc4)nc4ccccc34)cc2F)c(F)c1 the Potency was 7.43 µM (active). With Fc1cc(Nc2nc(-c3ccncc3)nc3ccccc23)ccc1-c1cc(F)c(F)c(F)c1 the “activity change, negative = lower viability” value was 4.68% (inactive). In the case of Fc1cc(Nc2nc(-c3ccncc3)nc3ccccc23)ccc1-c1cccc(OC(F)(F)F)c1, the Potency is reported as 18.7 µM (active). With Fc1cc(Nc2nc(-c3ccncc3)nc3ccccc23)ccc1-c1cncnc1 the “activity change, negative = lower viability” value was 13.8% (inactive). In the case of COc1ccc(-n2c(C)c(C(C)=O)c3ccccc32)cc1, the Potency is reported as “inactive”. With Cc1cc(-c2nc(Nc3ccc(F)c(F)c3)c3ccccc3n2)cc(C)n1 the “activity change, negative = lower viability” value was -8.79% (inactive). For COc1ccc(Nc2nc(-c3ccncc3)nc3ccccc23)cc1F, the “activity change, negative = lower viability” value was 6.58% (inactive). With COc1nccc(-c2nc(Nc3ccc(F)c(F)c3)c3ccccc3n2)c1Cl the “activity change, negative = lower viability” value was -4.2% (inactive). For Fc1cc(Nc2nc(-c3ccncc3)nc3ccccc23)ccc1OCC(F)(F)F, the “activity change, negative = lower viability” value was -9.42% (inactive). In the case of Fc1ccc(Nc2nc(-c3ccncc3)nc3ccccc23)cc1F, the “activity change, negative = lower viability” value is reported as -6.97% (inactive). With Fc1cc(Nc2nc(-c3ccncc3)nc3ccccc23)ccc1-c1cccc(OC(F)F)c1 the “activity change, negative = lower viability” value was -22.4% (inactive). In the case of Oc1ccc(Nc2nc(-c3ccncc3)nc3ccccc23)cc1F, the “activity change, negative = lower viability” value is reported as -27.3% (inactive). With Nc1cc(-c2nc(Nc3ccc(F)c(F)c3)c3ccccc3n2)ccn1 the “activity change, negative = lower viability” value was 11.4% (inactive). For Fc1cccc(-c2ccc(Nc3nc(-c4ccncc4)nc4ccccc34)cc2F)c1, the “activity change, negative = lower viability” value was -21.1% (inactive). With Fc1ccc(Nc2nc(-c3ccncc3Cl)nc3ccccc23)cc1F the “activity change, negative = lower viability” value was -3.34% (inactive). For COc1cc(Nc2nc(-c3ccncc3)nc3ccccc23)ccc1F, the Potency was 23.5 µM (active) and 20.9 µM (active). For Fc1cc(Nc2nc(-c3ccncc3)nc3ccccc23)ccc1-c1cn[nH]c1, the “activity change, negative = lower viability” value was -4.27% (inactive). With CCOC(=O)c1ccc2c(c1)c(C(C)=O)c(C)n2-c1ccc(OC)cc1 the “activity change, negative = lower viability” value was 1.14% (inactive). In the case of CN1CCN(c2ccc(Nc3nc(-c4ccncc4)nc4ccccc34)cc2F)CC1, the “activity change, negative = lower viability” value is reported as -7.11% (inactive). With Fc1cc(Nc2nc(-c3ccncc3)nc3ccccc23)ccc1-c1ccc(F)c(F)c1F the “activity change, negative = lower viability” value was 3.54% (inactive). In the case of Fc1cc(Nc2nc(-c3ccncc3)nc3ccccc23)ccc1-c1cccnc1, the “activity change, negative = lower viability” value is reported as 1.55% (inactive). For Cc1nc2ccc(Nc3nc(-c4ccncc4)nc4ccccc34)cc2s1, the “activity change, negative = lower viability” value was -3.61% (inactive). With Fc1cc(Nc2nc(-c3ccncc3)nc3ccccc23)ccc1-c1cccc(C(F)(F)F)c1 the Potency was 20.9 µM (active). For Fc1cc(Nc2nc(-c3ccncc3)nc3ccccc23)ccc1C(F)(F)F, the Potency was 7.43 µM (active) and 16.6 µM (active). For COc1cnccc1-c1nc(Nc2ccc(F)c(F)c2)c2ccccc2n1, the Potency was 16.6 µM (active). With COc1ccc(-n2c(C)c(C(C)=O)c3cc(O)ccc32)cc1 the “activity change, negative = lower viability” value was 12.3% (inactive). In the case of Fc1cc(Nc2nc(-c3ccncc3)nc3ccccc23)ccc1-c1ccncc1, the “activity change, negative = lower viability” value is reported as 2.69% (inactive). For Fc1cc(Nc2nc(-c3ccncc3)nc3ccccc23)ccc1-c1ccnc(C(F)(F)F)c1, the “activity change, negative = lower viability” value was -11.2% (inactive). With COC(=O)c1ccc(Nc2nc(-c3ccncc3)nc3ccccc23)cc1OC the “activity change, negative = lower viability” value was 3.72% (inactive). For Cc1cc(-c2nc(Nc3ccc(F)c(F)c3)c3ccccc3n2)ccn1, the “activity change, negative = lower viability” value was 5.15% (inactive). In the case of Fc1ccc(-c2ccc(Nc3nc(-c4ccncc4)nc4ccccc34)cc2F)c(Cl)c1, the Potency is reported as 18.7 µM (active). For COc1ccc(-c2nc(Nc3ccc(F)c(F)c3)c3ccccc3n2)cc1, the “activity change, negative = lower viability” value was -27.9% (inactive). For Fc1cc(Nc2nc(-c3ccncc3)nc3ccccc23)ccc1-c1ccc2[nH]ncc2c1, the “activity change, negative = lower viability” value was -12.3% (inactive). In the case of Fc1ccc(Nc2nc(-c3ccnc(N4CCCCC4)c3)nc3ccccc23)cc1F, the “activity change, negative = lower viability” value is reported as 3.34% (inactive). In the case of COc1cc(-c2nc(Nc3ccc(F)c(F)c3)c3ccccc3n2)cc(OC)n1, the “activity change, negative = lower viability” value is reported as -75.3% (inactive). In the case of Fc1ccc(-c2nc(-c3ccncc3)nc3ccccc23)cc1F, the “activity change, negative = lower viability” value is reported as -13.7% (inactive). For Cc1cnccc1-c1nc(Nc2ccc(F)c(F)c2)c2ccccc2n1, the “activity change, negative = lower viability” value was -5.06% (inactive).
